Several values for one entry are separate records, joined by “and”; a condition that tells them apart may be missing. Equal values may be shown once. Results filed as inconclusive are left out. Entries that show only a call come without a potency. Activity calls are given as the source filed them. Unless noted, calls follow the shape of the dose curve; as a rule, active = well fitted curve in the direction sought with a large enough effect; inconclusive = small, poorly fitted or top-dose-only effect, or another doubt; inactive = no such curve, though single readings can be large; an effect the other way counts as inactive or inconclusive. Non-standard residues stand in square brackets, D forms with d. Residues, ends and D or L forms follow the SMILES beside them. Orn = NCCC[C@H](N)C(=O)O
What was measured:
[1] = qHTS assay to identify small molecule inhibitors of chordoma cells - UCH-2 (AID 1259356); also: potency is read from the fitted curve at half-maximal effect
[2] = P-glycoprotein substrates identified in KB-8-5-11 adenocarcinoma cell line, qHTS therapeutic library screen (AID 1346987); also: nearly all actives have a fitted effect of over 65% in size; also: potency is read from the fitted curve at half-maximal effect
Outline: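 KB-8-5-11: colchicine-selected sub-line of KB-3-1 over-expressing P-gp; assay medium lacked colchicine. 72 h drug exposure at 37 degree C, CellTiter-Glo.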

[3] = P-glycoprotein substrates identified in KB-3-1 adenocarcinoma cell line, qHTS therapeutic library screen (AID 1346986); also: nearly all actives have a fitted effect of over 60% in size
Outline: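 Compounds were tested in dose-response against KB-3-1 and KB-8-5-11 cells at 37 degree C for 72 h, and viability was measured by luminescence. AC50 values came from curve fitting with class-based activity calls.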

[4] = qHTS profiling of the MIPE4 collection as inhibitors of Plasmodium falciparum (DD2) proliferation (Rep 2) (AID 743346; call rule not given here); settings: P. falciparum Dd2 in erythrocytes, SYBR Green DNA, 72 h; at 28.5 µM (top of the series) unless noted
Outline: (§1)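 Erythrocytes infected with P. falciparum (0.3% parasitemia, 2.5% hematocrit) incubated with compounds 72 h at 37 C, 5% CO2. Lysis with saponin/Triton buffer containing SYBR Green I, overnight at room temperature in the dark; DNA fluorescence (485/535 nm) normalised to 0.29 uM artemisinin and DMSO.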

[5] = qHTS profiling of the MIPE4 collection as inhibitors of Plasmodium falciparum (HB3) proliferation (AID 743347; call rule not given here); settings: P. falciparum HB3 in erythrocytes, SYBR Green DNA, 72 h; at 28.5 µM (top of the series) unless noted
Outline: as §1

[6] = Identifying Small Molecule Inhibitors of Pancreatic Cancer Stem Cells (A2780, Spheroid) (AID 1259357); settings: Potency: A2780 spheroid viability;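 also: compound exposure lasted 48 h before the ATP luminescence read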; also: potency is read from the fitted curve at half-maximal effect
Outline: (§2)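 Cytotoxicity read by CellTiter-Glo luminescence after 48 h compound exposure at 37C; percent activity scaled between DMSO-treated cells and cell-free wells. Spheroid formats used cells pre-formed 14 days in stem cell media on hydrogel.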

[7] = Identifying Small Molecule Inhibitors of Pancreatic Cancer Stem Cells (SN12C, Adherent) (AID 1259358);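 also: cell survival measured after 48 h of compound exposure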; also: potency is read from the fitted curve at half-maximal effect
Outline: (§3)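 Spheroids grown 14 days in stem cell media on hydrogel-coated nonadherent plates; 2D lines seeded directly. Compounds added after 4 h attachment, 48 h at 37C, 5% CO2; CellTiter-Glo luminescence normalized to DMSO (no inhibition) and no-cell wells (full inhibition).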

[8] = Identifying Small Molecule Inhibitors of Pancreatic Cancer Stem Cells (Panc1, Spheroid) (AID 1259359);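 also: compound exposure lasted 48 h before reading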; also: potency is read from the fitted curve at half-maximal effect
Outline: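 Spheroids grown 14 days in stem cell media on nonadherent hydrogel before screening; cells attached 4 h, then compound exposure 48 h at 37C, 5% CO2. CellTiter-Glo luminescence normalized to DMSO (no inhibition) and no-cell wells (full inhibition).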

[9] = Identifying Small Molecule Inhibitors of Pancreatic Cancer Stem Cells (SN12C, Spheroid) (AID 1259360); settings: Potency: SN12C spheroid viability; also: potency is read from the fitted curve at half-maximal effect
Outline: as §2

[10] = Identifying Small Molecule Inhibitors of Pancreatic Cancer Stem Cells (A278, Adherent) (AID 1259361); also: nearly all actives have a fitted effect of over 35% in size
Outline: as §3

[11] = Identifying Small Molecule Inhibitors of Pancreatic Cancer Stem Cells (Panc1, Adherent) (AID 1259362); settings: Potency: viability; also: potency is read from the fitted curve at half-maximal effect
Outline: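 Luminescent ATP readout (CellTiter-Glo) quantifies surviving cells after a 48 h drug incubation. Normalization uses DMSO wells as no inhibition and media-only wells as full inhibition; bortezomib served as positive control.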

CO[C@H]1C=CO[C@@]2(C)Oc3c(C)c(O)c4c(O)c(c5c(nc6cc(C)ccn65)c4c3C2=O)NC(=O)/C(C)=C\C=C[C@H](C)[C@H](O)[C@@H](C)[C@@H](O)[C@@H](C)[C@H](OC(C)=O)[C@@H]1C
Potency [1]: inactive
Potency [2]: inactive

C=C1CCC[C@]2(C)C[C@]3(O)OC(=O)C(C)=C3C[C@@H]12
Potency [3]: inactive

C=C(NC(=O)C(=C)NC(=O)c1csc(C2=N[C@@H]3c4csc(n4)[C@H]4NC(=O)c5csc(n5)[C@H]([C@](C)(O)[C@@H](C)O)NC(=O)[C@H]5CSC(=N5)C(=CC)NC(=O)C([C@@H](C)O)NC(=O)c5csc(n5)[C@]3(CC2)NC(=O)[C@H](C)NC(=O)C(=C)NC(=O)[C@H](C)NC(=O)C([C@@H](C)CC)NC2C=Cc3c([C@H](C)O)cc(nc3C2O)C(=O)O[C@@H]4C)n1)C(N)=O (stereo not given in full)
Potency [1]: inactive
Potency [2]: inactive

CCCC(=O)O[C@]1(C(=O)CCl)[C@H](C)C[C@@H]2[C@H]3CCC4=CC(=O)C=C[C@]4(C)[C@@]3(F)C(=O)C[C@@]21C
parasite growth, % of control (lower = inhibition) [4]: 32.4%
growth, % of control [5]: 7.79%
Potency [1]: inactive
Potency [2]: 13 µM (active)

CC[C@H]1OC(=O)C[C@@H](O)[C@H](C)[C@@H](O[C@@H]2O[C@H](C)[C@@H](O)[C@H](N(C)C)[C@H]2O)[C@@H](CCN2C[C@H](C)C[C@H](C)C2)C[C@@H](C)C(=O)/C=C/C(C)=C/[C@@H]1CO[C@@H]1O[C@H](C)[C@@H](O)[C@@H](OC)[C@H]1OC
Potency [1]: inactive
Potency [2]: inactive

CC(C)C[C@@H]1NC(=O)[C@H](CCCN)NC(=O)[C@H](C(C)C)NC(=O)[C@@H]2CCCN2C(=O)[C@@H](Cc2ccccc2)NC(=O)[C@H](CC(C)C)NC(=O)[C@H](CCCN)NC(=O)[C@H](C(C)C)NC(=O)[C@@H]2CCCN2C(=O)[C@@H](Cc2ccccc2)NC1=O (cyclo(V[Orn]L[dF]PV[Orn]L[dF]P))
parasite growth, % of control (lower = inhibition) [4]: 6.21%
growth, % of control [5]: 4.03%
Potency [1]: 8200 nM (active)
Potency [2]: inactive

NC(=O)Nc1cc(-c2ccc(CN3CCOCC3)c(F)c2)sc1C(=O)N[C@H]1CCCNC1
Potency [6]: 20900 nM (active)
Potency [7]: 833 nM (active)
Potency [8]: 9350 nM (active)
Potency [9]: 16600 nM (active)
IC50 (viability decrease) [10]: 526 nM (active)
Potency [11]: 833 nM (active)

CCOc1cc2ncc(C#N)c(Nc3ccc(OCc4ccccn4)c(Cl)c3)c2cc1NC(=O)/C=C/CN(C)C
Potency [7]: 418 nM (active)
Potency [9]: 4690 nM (active)
IC50 (viability decrease) [10]: 1180 nM (active)
Potency [11]: 2640 nM (active)

CCCCCCCCCCCCCCCCCCOP(=O)([O-])OC1CC[N+](C)(C)CC1
Potency [6]: inactive
Potency [7]: inactive
Potency [9]: inactive
IC50 (viability decrease) [10]: 8120 nM (active)

O=CCCCC=O
Potency [1]: inactive
Potency [2]: inactive

O=C(O)c1cc(=O)c2c3nc4ccccc4oc-3cc(=O)c2[nH]1
Potency [1]: inactive
Potency [2]: inactive

O=C(O)CC/C=C\CC[C@H]1[C@@H](N2CCCCC2)[C@@H](O)C[C@@H]1OCc1ccc(-c2ccccc2)cc1
Potency [7]: inactive
Potency [8]: inactive
Potency [9]: inactive
IC50 (viability decrease) [10]: inactive

C[C@]12CCC(=O)C=C1CC[C@@H]1[C@@H]2[C@@H](O)C[C@@]2(C)[C@H]1CC[C@]2(O)C(=O)COP(=O)(O)O
Potency [1]: inactive
Potency [2]: inactive

CC[C@@H](C(=O)O)C1CC[C@H](C)C([C@@H](C)[C@H](O)[C@H](C)C(=O)[C@H](CC)C2O[C@]3(C=C[C@@H](O)[C@]4(CC[C@@](C)(C5CC[C@](O)(CC)[C@H](C)O5)O4)O3)[C@H](C)C[C@@H]2C)O1 (stereo not given in full)
Potency [6]: 33.2 nM (active)
Potency [8]: 14800 nM (active)
Potency [9]: 1870 nM (active)
IC50 (viability decrease) [10]: 74.3 nM (active)
Potency [11]: 7430 nM (active)

CC(NC(=O)Cc1cc(F)cc(F)c1)C(=O)NC(C(=O)OC(C)(C)C)c1ccccc1 (stereo not given)
Potency [7]: inactive
IC50 (viability decrease) [10]: inactive
Potency [11]: inactive

CC(=O)O[C@]1(C(C)=O)CC[C@H]2[C@@H]3CCC4=CC(=O)CC[C@]4(C)[C@@]3(F)[C@@H](O)C[C@@]21C
Potency [1]: inactive
Potency [2]: inactive

O=C(O)C[C@H](O)C[C@H](O)/C=C/c1c(C2CC2)nc2ccccc2c1-c1ccc(F)cc1
Potency [1]: inactive
Potency [2]: 8.2 µM (active) and 5.17 µM (active)

CC1=CCC(C(C)(C)O)CC1 (stereo not given)
Potency [1]: inactive
Potency [2]: inactive

COC(=O)C1=C(C)NC(C)=C(C(=O)OCCCN2CCC(c3ccccc3)(c3ccccc3)CC2)[C@H]1c1cccc([N+](=O)[O-])c1
Potency [6]: inactive
IC50 (viability decrease) [10]: 26400 nM (active)

CN(NC(=O)CC(=O)NN(C)C(=S)c1ccccc1)C(=S)c1ccccc1
Potency [7]: inactive
Potency [8]: 3.3 nM (active)
Potency [9]: 743 nM (active)
Potency [11]: inactive
Potency [2]: 0.0517 µM (active)

CC(=O)Oc1cc2c(s1)CCN([C@H](C(=O)C1CC1)c1ccccc1F)C2
Potency [3]: inactive

CC(C)N=c1cc2n(-c3ccc(Cl)cc3)c3ccccc3nc-2cc1Nc1ccc(Cl)cc1
parasite growth, % of control (lower = inhibition) [4]: 166%
growth, % of control [5]: 47.5%
Potency [1]: inactive

CC1(CO)CC[C@]2(C(=O)O[C@@H]3O[C@H](CO)[C@@H](O)[C@H](O)[C@H]3O)CC[C@]3(C)C(=CCC4[C@@]5(C)CC[C@H](O[C@@H]6O[C@H](C(=O)O)[C@@H](O)[C@H](O)[C@H]6O)C(C)(C)C5CC[C@]43C)C2C1 (stereo not given in full)
outcome [3]: inactive [at 9.29 µM]
